Results published in the supplement of paper PMC12669032.
Unmarked numbers belong to inactive results.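 Rule for the calls: active = AUC reduced over 20% with Padj below 0.05 in at least 2 of 3 replicates; inactive = otherwise.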

Key:
Roseburia intestinalis = assay: growth AUC relative to DMSO control (median of replicates) (fraction); higher = more growth (less inhibition), active = hit call of the paper; conditions: 20 µM; 24 h
How it was run: (§1)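 Three biological replicates, each grown on a separate day, were combined as a median for every value. In each, a gut bacterial monoculture in mGAM started at OD600 0.05 and grew anaerobically at 37 °C with 20 µM compound (1% DMSO), with OD600 read hourly over 24 h. Area under the growth curve was normalised against the plate median of solvent-only wells, or against row and column medians on the industrial chemical plate, after the minimum OD was set to 0.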

Streptococcus salivarius = assay: as above; conditions: 20 µM; 24 h
How it was run: as §1

Structure (SMILES)	growth AUC (Roseburia intestinalis)	growth AUC (Streptococcus salivarius)
N#Cc1c(N)nc(NC2CC2)nc1N	0.999	1
CCOc1ccc(C2(C(=O)OC(C#N)c3cccc(Oc4ccccc4)c3)CC2(Cl)Cl)cc1 (configuration not stated)	0.951	0.891
Br[C@@H]1CC[C@@H](Br)[C@@H](Br)CC[C@@H](Br)[C@@H](Br)CC[C@H]1Br	1	0.521 (active)
CC1COc2ccccc2N1C(=O)C(Cl)Cl (configuration not stated)	0.92	0.944
CC1(C)C(C(=O)OC(C#N)c2cccc(Oc3ccccc3)c2)C1C(Br)C(Br)(Br)Br (configuration not stated)	0.932	0.972
COC(=O)c1ccccc1S(=O)(=O)NC(=O)Nc1nc(OC(F)F)cc(OC(F)F)n1	1.01	0.994
Br[C@@H]1CC[C@H](Br)[C@H](Br)CC[C@@H](Br)[C@@H](Br)CC[C@H]1Br	0.962	0.868
COc1cc(OC)nc(Sc2cccc3c2C(=O)OC3C)n1 (configuration not stated)	0.988	0.977
CSc1nc(NC2CC2)nc(NC(C)(C)C)n1	0.981	1
C[S+](C)CCC(=O)O.[Cl-]	1.01	0.994
CCOC(=O)CSc1nc(C(C)(C)C)nn1C(=O)N(C)C	0.913	0.957
O=C1NCC[n+]2ccccc21.[Br-]	0.992	0.987
O=S(=O)(Oc1ccc(Cl)cc1Cl)c1ccccc1	0.974	1.03
COC(=O)C(C)Oc1ccc(Oc2ncc(C(F)(F)F)cc2Cl)cc1 (configuration not stated)	1.01	0.954
CCCCOCCOCCOCc1cc2c(cc1CCC)OCO2	1	1.03
COC(=O)C(C)Oc1ccc(Cl)cc1C (configuration not stated)	1.04	0.988

Structure (SMILES)	growth AUC (Roseburia intestinalis)	growth AUC (Streptococcus salivarius)
CCNc1nc(NC(C)(C)C)nc(OC)n1	1.05	1
Nc1cccc(O)c1	0.989	1.02
NC(=O)C1CO1 (configuration not stated)	0.855	1.01
Cc1cc(C2CC2)nc(Nc2ccc(O)cc2)n1	1.01	1.01
COc1cc(OC)nc(NC(=O)NS(=O)(=O)N(C)S(C)(=O)=O)n1	0.99	1.02
CCNc1nc(NCC)nc(OC)n1	0.993	1.01
CN(C)C(=O)Nc1ccc(Oc2ccc(Cl)cc2)cc1	0.874	0.94
COc1ccc(Oc2ccc(NC(=O)N(C)C)cc2)cc1	0.99	0.988
CCSC(=O)N(CC)CC	1.06	0.954
Cc1cc(C)c(C2=C(O)C3(CCCC3)OC2=O)c(C)c1	1.02	0.985
CC(C)CCCCCOC(=O)C(C)Oc1ccc(Cl)cc1Cl (configuration not stated)	1.03	0.982
CC(C)(C)[C@@H](O)[C@@H](Cc1ccc(Cl)cc1)n1cncn1 (mixture of isomers)	0.963	0.95
CCc1cc(C(=O)O)cc(CC)c1C1C(=O)N2CCOCCN2C1=O	0.952	1
Cc1[nH]oc(=O)c1N=Nc1ccccc1Cl	0.938	0.982
O=C(Nc1ccc(F)cc1-c1ccc(Cl)c(Cl)c1)c1cn[nH]c1C(F)F	0.892	0.945
